In all, about 330,000 compounds went through this assay and about 1,400 (0.42%) were called active. For the sample, actives were picked, then their nearest neighbours and some compounds at random. Values without a mark were called inactive.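 The calls were made as follows: active = plate passing quality check with inhibition over a set limit, or well fluorescence over plate mean plus 4 SD; inactive = the rest.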

This assay can be described thus: inhibitors of Candida efflux pumps in yeast, primary screen, S. cerevisiae, Nile Red, multiplex (AID 485275).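 Also: Nile Red retained in pooled yeast measured as flow cytometry median fluorescence; 0% = buffer negative control and 100% = Enniatin B positive control; higher means more Nile Red kept so more efflux inhibition.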 The settings on record: S. cerevisiae Candida pump triplex, at 10 µM, active compounds read high.
One may read the inhibition as the change of the read-out against control, counted positive when it falls. For the compound `CCn1ncc(C2=NOC(C(=O)Nc3ccccc3C(=O)OC)C2)c1C` (stereo not drawn), the inhibition was -0.18%. Next, `O=C(c1ccc(Cl)nc1)N1CCN(S(=O)(=O)c2ccc3c(c2)OCCO3)CC1`: -0.06%. Under `COc1ccc(OC)c(-n2nnnc2SCC(=O)Nc2cc(C)ccc2OC)c1` stands -0.01%; under `COCCOC1CCN(C(=O)c2ccc(OC)c(OC3CCN(C(C)C)CC3)c2)CC1`, -0.1%. Under `COc1ccccc1NC(=O)C1CCCN1S(=O)(=O)c1ccc(Cl)cc1` (stereo not drawn) stands 0.94% (active). Take `COc1ccc(S(=O)(=O)N2CCOC2CNC(=O)C(=O)NCc2ccc(F)cc2)cc1` (stereo not drawn): the inhibition was 5.66% (active).

As to `CCCCN1C(=O)/C(=C2/Sc3ccc(Cl)cc3N2CC)SC1=S`, the inhibition is -0.02%. Consider `C/C(N)=C(/C#N)C(=O)COC(=O)c1cc(-c2cccc(Br)c2)nc2ccccc12`, for which the inhibition was 37.8% (active). As to `O=S(=O)(c1ccc2c(c1)OCCO2)N1CCc2ccccc21`, the inhibition was 0.34%. Next, `Cc1noc(C)c1COc1ccc2ccc(=O)oc2c1`: 0.13%; `CCOc1ccc(NC(=O)CN(C)C(=O)COc2cccc(CC)c2)cc1OCC`: 0.06%; `CCNc1c(NS(=O)(=O)c2ccc(C3CCCCC3)cc2)c(=O)oc2ccccc12`: 1.37% (active). Consider `Cc1c(C(=O)NCCN2C(=O)S/C(=C\c3cccs3)C2=O)cccc1[N+](=O)[O-]`, for which the inhibition is 0.33%. Next, `CC(C)c1ccc(NC(=O)Cn2ncc3ccccc32)cc1`: 0.04%; `CCOC(=O)c1c(NC(=S)Nc2ccccc2)sc2c1CCN(C)C2`: -0.02%; `Cc1nn(C)cc1N1C(=O)c2cccc3c(N)ccc(c23)C1=O`: 0.48% (active). Under `O=C(CNC(=O)c1ccccc1)NCC(=O)OCc1ccc(Cl)cc1` stands 0.03%; under `COc1ccccc1C1CCN(c2ccc([N+](=O)[O-])cn2)CC1`, 0.16%; under `Cc1cc(N(C)C)cc(C)[n+]1[O-]`, -0.18%.

Consider `COc1ccc(CCNS(=O)(=O)c2cn(C)nc2C)cc1`, for which the inhibition was -0.02%. Next, `CC(=O)C1(C)N(O)C(C)(C)C(c2cccs2)=[N+]1[O-]` (stereo not drawn): -0.09%; `CCCN(CC(=O)Nc1ccccc1C)C(=O)c1ccc2[nH]c3c(c2c1)CC(C)CC3` (stereo not drawn): 0.26%; `COC(=O)[C@]1(CC(C)C)N[C@H](c2ccc(SC3CCCCC3)cc2)[C@@H]2C(=O)N(C)C(=O)[C@@H]21`: -0.02%. Regarding `Cc1cccc(C)c1NC(=O)C(Cl)C(=O)c1ccccc1` (stereo not drawn), the inhibition is 0.07%.

Regarding `O=c1c2ccccc2oc2nc(C3CCCCC3)n(Cc3ccco3)c(=O)c12`, the inhibition is -0.05%. Under `O=C(CCC(=O)N1CCCC1)Nc1ccc([N+](=O)[O-])cc1` stands 0.32%; under `CCN(CC(=O)Nc1cccc(S(N)(=O)=O)c1)Cc1nc2ccccc2c(=O)[nH]1`, -0.01%.

With `CC(/C=N/NC(=O)c1cc(-c2ccc3ccccc3c2)n[nH]1)=C\c1ccco1`, the inhibition was 0.5% (active).

`CC(=O)Nc1ccc(S(=O)(=O)NC(C)C(=O)OCCOc2ccc(F)cc2)cc1` (stereo not drawn): the inhibition is -0.06%. Under `NNC(=O)CSc1nnc(-c2ccccc2)n1-c1ccccc1` stands 0.17%; under `CSCCC(NC(=O)COc1ccccc1)C(=O)OCCOc1ccc(Br)cc1` (stereo not drawn), 0.49% (active). Under `CSCCC(NC(=O)COc1ccccc1)C(=O)OCCOc1ccc(F)cc1` (stereo not drawn) stands 0.07%. Under `CC(C)n1c(COc2ccccc2)nc2ccccc21` stands 0.39%; under `Cc1cc(-c2ccc(S(=O)(=O)N3CCc4ccccc4C3)s2)on1`, -0.2%; under `CC(C)c1nnc(NC(=O)C2CCCN2S(=O)(=O)c2ccc(Cl)cc2)s1` (stereo not drawn), -0.16%. For `CC1CCN(C(=O)CCc2nnc3ccc(NCc4ccco4)nn23)CC1`, the inhibition is 0.1%.

In the case of `O=C(CN1C(=O)C2C3CCC(C3)C2C1=O)Oc1ccc2ccccc2c1` (stereo not drawn), the inhibition is 5.45% (active). As to `COc1cccc(NC(=O)CN(C)C(=O)Cc2ccc(Cl)cc2Cl)c1`, the inhibition was -0.07%. As to `O=C(CCNC(=O)c1ccc([N+](=O)[O-])cc1)Nc1ccccc1N1CCOCC1`, the inhibition was 0.19%. Next, `COc1cccc(CNC(=O)C(=O)NCCC2CCCCN2S(=O)(=O)c2ccc(C)cc2)c1` (stereo not drawn): 0.03%; `CCN(CC(=O)Nc1c(F)cccc1F)C(=O)c1cnc(C)cn1`: -0.12%; `O=C(CSc1nnc(-c2cccnc2)n1Cc1ccco1)c1ccc(Cl)c(Cl)c1`: 0.84% (active). For `CCOC(=O)c1c(NC(=O)C2(C)Cc3ccccc3C(=O)O2)sc2c1CCCC2` (stereo not drawn), the inhibition was 0.15%.

On to `CC1(C(=O)NNC(=S)NCC2CCCO2)CC1(Cl)Cl` (stereo not drawn), for which the inhibition is -0.05%. Under `O=C(OCc1ccc(-c2ccccc2)cc1)c1cccc(O)c1` stands 20.2% (active). Under `CC1CCN(C(=O)CCNC(=O)c2ccccc2)CC1` stands -0.28%; under `O=S(=O)(c1ccccc1)N1CCc2ccccc21`, 0.75% (active); under `COc1cc(CNc2ncn[nH]2)ccc1OCc1ccccc1C`, 0.06%.

As for `COc1ccc(NC(=O)Cn2ncn3c(cc4ccccc43)c2=O)c(OC)c1OC`, the inhibition is 0.03%. With `COc1ccc(C2=NN(C(=O)c3ccccc3C(=O)O)C(c3ccccc3O)C2)cc1` (stereo not drawn), the inhibition is -0.05%.

For the compound `Cc1ccc(C)c(-n2nnnc2SCC(=O)c2c(N)n(C)c(=O)n(C)c2=O)c1`, the inhibition was -0.07%.

For the compound `Cc1ccc(-n2c(C)cc(/C=N\NC(=O)CC(=O)NC(C)C)c2C)cc1`, the inhibition was -0.13%.

On to `CC(C)N1CCC(N2CCN(Cc3cccnc3)CC2CCO)CC1` (stereo not drawn), for which the inhibition is 0.28%. Turning to `Cc1nc2c(C(=O)NCc3ccc4c(c3)OCO4)c[nH]n2c(=O)c1Cc1ccccc1F`, the inhibition was 0.63% (active). On to `Cc1cccc(NC(=O)COc2ccccc2C)n1`, for which the inhibition was 1.07% (active).

Turning to `NC(=O)C1CCN(CC(O)CSc2ccc(F)cc2)CC1` (stereo not drawn), the inhibition was -0.06%. Turning to `Cc1ccc(S(=O)(=O)N(Cc2ccc(Cl)cc2)c2ccccc2C(=O)NCc2cccnc2)cc1`, the inhibition was 0.08%.

Regarding `O=C(CCC1CCCN(C(=O)Cc2ccc(F)cc2)C1)N1CCN(c2ccccn2)CC1` (stereo not drawn), the inhibition is -0.13%. Under `CCCCCCCCCCCCCCCC(=O)OC/C=C(C)/C=C/C=C(C)/C=C/C1=C(C)CCCC1(C)C` stands 1.61% (active); under `CCOC(=O)N1CCN(C(=O)C2CCN(S(C)(=O)=O)CC2)CC1`, -0.13%; under `Cc1ccc(C(=O)COC(=O)CCN2C(=O)C3C4CCC(C4)C3C2=O)cc1C` (stereo not drawn), -0.13%. Next, `CC(=O)N1c2ccccc2N(Cc2ccc([N+](=O)[O-])cc2)C(=O)C1(C)C`: 0.1%; `O=C(Cn1c(-c2cscn2)nc2ccccc21)Nc1ccc(Cl)cc1`: -0.15%.

As for `CCOC(OCC)c1ccc(/C=C\c2nccc(N)n2)cc1`, the inhibition is -0.05%. Regarding `Cc1noc(C)c1S(=O)(=O)N(C)C[C@H]1Oc2c(NC(=O)Nc3ccc4c(c3)OCO4)cccc2C(=O)N([C@H](C)CO)C[C@@H]1C`, the inhibition was 0.73%. Under `C/C(N)=C(/C#N)C(=O)COC(=O)c1cc(-c2ccccc2)nc2ccc(Br)cc12` stands 0.06%; under `Cc1cccc(NC(=O)COc2ccc(Br)cc2C)n1`, -0.04%. Next, `CCCc1nnc(SCC(=O)Nc2ccc(C(=O)OCC)cc2)o1`: 2.83% (active); `Cc1ccccc1Nc1nc(-c2cccnc2)cs1`: 0.3%; `COc1ccc(Cc2nc3ccc(C(=O)N4CCC(N(C)C)C4)cc3o2)cc1` (stereo not drawn): -0.47%. For `O=C(CSC1CC(=O)N(CCc2ccccc2)C1=O)Nc1ccc(Cl)cc1` (stereo not drawn), the inhibition was 0.17%.

Turning to `NNC(=O)COc1ccc(C2SCCS2)cc1`, the inhibition was 0.52% (active).

In the case of `CCCCCC(=O)NC(=S)NNC(=O)c1ccc([N+](=O)[O-])cc1`, the inhibition is 0.09%. Turning to `O=C(COc1ccccc1F)NNC(=O)c1cc(Br)ccc1Cl`, the inhibition was 0.03%. For the compound `CN1CCN(S(=O)(=O)c2ccc(NC(=O)C3CCCO3)cc2)CC1` (stereo not drawn), the inhibition was -0.16%. On to `C=CCC[C@H](Cc1ccc(F)cc1)C(=O)OC[C@@H](Cc1c[nH]c2ccccc12)NC(=O)[C@H](CC=C)CC(=O)N[C@H](CO)Cc1ccccc1`, for which the inhibition is -0.27%. Under `C=CC[C@H](CC(=O)NCCO)C(=O)N[C@@H](COC(=O)[C@@H](CC=C)Cc1ccc(F)cc1)Cc1c[nH]c2ccccc12` stands -0.26%; under `CC1(C)Cc2c(cnn2-c2cccc(F)c2)C(NC(=O)c2cc[n+]([O-])cc2)C1` (stereo not drawn), 0.12%. Turning to `S=c1[nH]nc(-c2ccncc2)n1/N=C/c1ccccc1Cl`, the inhibition is 0.13%. Next, `COc1cc(Cl)c(C)cc1NC(=O)CSc1nnc(-c2cccnc2)n1Cc1ccco1`: 0.03%; `COc1ccc2sc(-c3ccccc3OC)c(-c3ccc(OCCN4CCCC4)cc3)c2c1`: 198% (active). Under `Nc1nc(O)c(CC(=O)O)s1` stands 0.36%; under `Cc1ccc(C(=O)Nc2nc3ccc(Cl)cc3s2)o1`, -0.17%; under `N#Cc1c(-c2ccccc2)nc(SCc2ccc([N+](=O)[O-])cc2)[nH]c1=O`, -0.1%. Under `COc1ccc(/C=C/C(=O)OCC(=O)Nc2cccc(Oc3ccccc3)c2)c(OC)c1` stands -0.02%; under `CCN1CCN(c2ccc(S(=O)(=O)N3CCCCC3)cc2NC(=O)Cc2c(Cl)cccc2Cl)CC1`, -0.36%; under `CC[n+]1cc(C)ccc1/C=C/c1ccc(N(C)C)cc1`, 5.98% (active). Turning to `CC(=O)N1c2ccc(S(=O)(=O)N3CCC(C(=O)N4CCN(c5ccccc5)CC4)CC3)cc2CC1C` (stereo not drawn), the inhibition was -0.03%.

`CCCCCC(=O)Nc1ccc(C(=O)N/N=C/c2ccc([N+](=O)[O-])cc2)cc1`: the inhibition was 9.14% (active). As to `O=C(NCc1ccc2c(c1)OCO2)C(=O)NCC1OCCN1S(=O)(=O)c1ccc(F)cc1` (stereo not drawn), the inhibition was 0.25%. As to `Cc1cccc(-n2c(N)c(C(=O)N3CCN(C)CC3)sc2=S)c1`, the inhibition was -0.2%. Next, `CCOc1ccc2nc(Cl)c(C3CC(c4ccccc4)=NN3C(=O)c3cccs3)cc2c1` (stereo not drawn): 0.46% (active). Next, `Cc1ccc(C(=O)Nc2ccccc2-c2ccccc2)cc1S(=O)(=O)Nc1ccccc1`: 0.01%.

Values taken from PubChem BioAssay AID485275 (NMMLSC, 2010).
